From PubChem
Most compounds without a hit are left out; they make up all but 7.3% or so of the library.
FLuc modulator – counter-screen for miR-21 project: firefly luciferase inhibitors or activators; P08659; purified FLuc, Km substrates, luminescence inhibition; Potency, µM (series often up to 57.5 µM), without a hit: at the highest dose activity change, negative = inhibition, hits mostly inhibitors; hit rate 6.9% among 360,000;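 note: plate controls were vehicle for no effect and reference inhibitor for full effect; nearly all actives have a fitted effect of over 55% in size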
Target sequence (P08659 whole entry, looked up): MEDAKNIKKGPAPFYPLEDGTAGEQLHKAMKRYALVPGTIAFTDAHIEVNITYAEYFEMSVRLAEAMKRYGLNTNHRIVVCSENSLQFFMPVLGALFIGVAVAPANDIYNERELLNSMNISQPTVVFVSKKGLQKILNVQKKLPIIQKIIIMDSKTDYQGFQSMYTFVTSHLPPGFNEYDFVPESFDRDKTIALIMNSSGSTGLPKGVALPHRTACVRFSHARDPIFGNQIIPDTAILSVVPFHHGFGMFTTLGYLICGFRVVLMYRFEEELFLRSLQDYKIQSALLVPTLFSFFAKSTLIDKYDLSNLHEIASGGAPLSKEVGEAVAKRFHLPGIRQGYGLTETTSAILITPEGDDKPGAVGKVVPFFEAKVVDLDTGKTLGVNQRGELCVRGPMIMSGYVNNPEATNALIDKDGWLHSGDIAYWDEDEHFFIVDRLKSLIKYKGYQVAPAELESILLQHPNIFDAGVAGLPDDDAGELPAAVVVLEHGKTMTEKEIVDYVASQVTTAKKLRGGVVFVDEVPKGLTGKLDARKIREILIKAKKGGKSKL
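Biochemical qHTS of compounds, final roughly 60 µM downward over six points, against 10 nM purified firefly luciferase using Km concentrations of substrates (10 uM D-luciferin, 10 uM ATP) in Tris acetate pH 7.5 buffer; luminescence output.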
ELG1 genotox – induces genotoxicity in HEK293T cells with luciferase-tagged ELG1; Potency, µM (doses to about 46 µM), without a hit: at the highest dose activity change, positive = activation, usual class: activators; hit rate 1.3% among 330,000; HEK293T ELG1-luciferase reporter, luminescence, 16 h; AID 504466; note: % of control where 0% means no effect; nearly all actives have a fitted effect of over 60% in size
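Step 1: seed 2,000 HEK293T ELG1-luciferase cells per well. Step 2: add compound or DMSO, incubate 16 hr at 37 °C. Step 3: ONE-Glo, 30 min at room temperature, read luminescence.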
NPC1 prom act – activates the NPC1 promoter | AID 485313 | hit rate 2.4% among 320,000 | Huh7 NPC1 promoter luciferase reporter, 24 h | Potency, µM (highest dose often 9.22 µM), for the others: top-dose activation, usual class: activators; note: % of control where 0% means no effect; nearly all actives have a fitted effect of over 60% in size
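Quantitative HTS used a cell-based reporter: Huh7 cells stably bearing the NPC1 promoter upstream of luciferase were treated with compounds for 24 h, and promoter activation was read as luminescence.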
p53 reactivation – re-activators of mutant p53. Potency, µM (top dose mostly 92.2 µM), without a hit: top-dose activity change, positive = activation, hits mostly activators. hit rate 0.063% among 320,000. H1299 p53-A138V BP100-luciferase reporter, luminescence, 24 h; note: % of control where 0% means no effect; nearly all actives have a fitted effect of over 45% in size
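p53-null H1299 cells stably carrying temperature-sensitive p53-A138V and a BP100-luciferase reporter were pinned with compounds (4-point, 1:5 series) and held 24 hrs at 37 deg C. Luminescence was read 10 min after detection reagent.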
SMN2 splice up – increases expression of the SMN2 splice variant | HEK293 SMN2-luciferase splicing reporter, luminescence, 30-36 h | Potency, µM (series often up to 46.1 µM), inactives show at the highest dose activity change, positive = activation, actives largely listed as activators | hit rate 2.8% among 210,000 | AID 1458; note: % of control where 0% means no effect; nearly all actives have a fitted effect of over 55% in size
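HEK293 cells carry an SMN2 […]–luciferase reporter in which exon 7 inclusion puts luciferase in frame. Cells were plated 10-12 h before compound addition, then incubated 30-36 h at 37C. ONE-Glo luminescence was read; sodium butyrate at 4.5 mM final served as control.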
Rab9 prom act – Rab9 promoter activation | Huh7 Rab9 promoter-luciferase reporter, luminescence, 24 h | Potency, µM (doses to about 9.22 µM), for inactives: at the top dose activation, negative = inhibition, most hits filed as activators | hit rate 2.8% among 320,000; note: % of control where 0% means no effect; nearly all actives have a fitted effect of over 60% in size
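Cell-based reporter: Huh7 stable for Rab9 promoter-driven luciferase, plated in reduced-serum medium with 10% FBS at 1500 cells/well, compound-treated 24 h at 37 °C, luminescence read after 10 min reagent.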
* = called active by the depositor; ? = inconclusive; / = no result given; [ ] = dose if it differs, or a comment. Calls come from the whole dose curve; as a rule, active = well fitted curve in the direction sought with a large enough effect; inconclusive = small, poorly fitted or top-dose-only effect, or another doubt; inactive = no such curve, though single readings can be large; an effect the other way counts as inactive or inconclusive. Potency is the fitted concentration of half-maximal effect.

SMILES	FLuc modulator	ELG1 genotox	NPC1 prom act	p53 reactivation	SMN2 splice up	Rab9 prom act
CCOc1ccc(OCc2cccc(C(=O)O)c2)cc1	0.0169µM*	-28.8%	-22.2%	-27.7%	0.0316µM*	-25.4%
CC(C)(C)c1ccc(C(=O)c2cn[nH]c2-c2ccccc2O)cc1	10.7µM*	12.4%	?	?	/	?
Cn1cccc1/C=C1\SC(=O)N(c2ccccc2)C1=O	2.39µM*	?	2µM*	?	11.2µM*	0.708µM*
COc1cccc(/C=N/n2c(N)nc3ccccc32)c1OC	12µM*	5.4%	?	17.1%	?	?
CC(=O)c1cccc(NC(=O)c2sc(-n3nc(C)c(Cc4ccccc4)c3C)nc2C)c1	4.4%	/	/	/	/	/
O=S(=O)(Nc1ccc2nc(C(F)(F)F)[nH]c2c1)c1ccccc1	3.7%	-12.7%	1.8%	-2.3%	-44.5%	-8.4%
CC(=O)Nc1ccc2c(c1)C(=O)c1ccccc1C2=O	4.78µM*	?	1.58µM*	?	12.6µM*	0.708µM*
O=C(Oc1ccc(C(=S)N2CCC(O)CC2)cc1)c1ccc(Cl)cc1	5.36µM*	-0.1%	-2.0%	-2.2%	3.2%	3.8%
Cc1cc(NS(=O)(=O)c2ccc(NC(=S)NC(=O)/C=C/c3ccccc3)cc2)no1	-20.4%	-10.3%	1.5%	1.5%	/	-3.7%
CC(C)C[C@@H](N)C(=O)Nc1ccc2ccccc2c1	/	/	/	/	1.0%[9.22 µM]	/
O=C(O)c1ccc(CSc2nc3ccccc3[nH]2)cc1	16.9µM*	7.9%	1.7%	?	/	-0.5%
CCOc1cnc(-c2ccc(OC)cc2)o1	9.53µM*	?	2.51µM*	?	?	?
N/C(=N\OC(=O)c1cccc2ccccc12)c1ccncc1	23.9µM*	?	2.3%	?	/	-1.5%
CCOc1cc(-c2ccc(OC(=O)c3ccccc3F)cc2)cc(=O)c2c(C)oc(C)c12	-12.7%	/	/	/	/	/
Cc1ccc2c(c1)N(C(=O)N1CCC(C(=O)NCc3ccccc3C)CC1)CC(C)O2 (configuration not stated)	7.4%	/	/	/	/	/
O=C1NN(c2ccccc2)C(=O)/C1=C/c1cccs1	19µM*	0.5%	-3.5%	6.0%	3.2%	-10.3%
Cc1ccc(-c2nc3ccc(NS(=O)(=O)c4ccccc4)cc3[nH]2)o1	12µM*	?	3.98µM*	20.7%	?	?
CCOc1ccc(NC(=O)CCCOc2cc(=O)n(C)c3ccccc23)cc1	-10.2%	9.9%	-8.5%	-9.4%	11.2%	0.0%
Cc1cc(C)c2c(N)c(C(=O)N/N=C/c3ccccc3)sc2n1	3.38µM*	?	1.78µM*	25.6%	/	1.78µM*
CCn1c(C)nc2cc(C(=O)N=Nc3c(O)[nH]c4ccccc34)ccc21	6.01µM*	?	?	8.6%	55.6%	?
O=C(NNC1=NCCCCC1)Nc1ccc(Cl)cc1	?	19.0%	21.3%	6.5%	/	?
N#CC1=C(N)NC(SCc2ccccc2)=C(C#N)C12CCCCC2	-2.5%	-6.4%	-1.9%	10.6%	-22.6%	6.9%
Cc1cccc(-c2nc(S(=O)(=O)c3ccc(Cl)cc3)c(N3CCCCCC3)o2)c1	0.1%	/	/	/	-2.2%	/
Cc1cc(C)c2oc(-c3cccc(N)c3)nc2c1	3.79µM*	?	3.55µM*	?	/	?
Cc1cccc(Cn2c(=O)c3c(nc4n3CCCN4Cc3ccccc3)n(C)c2=O)c1	6.0%	-25.4%	-0.6%	6.8%	-11.8%	-0.9%
SMILES	FLuc modulator	ELG1 genotox	NPC1 prom act	p53 reactivation	SMN2 splice up	Rab9 prom act
CSc1nc2ccc(NC(=O)c3ccc(Cl)s3)cc2s1	1.9µM*	?	2µM*	18.0%	/	2.82µM*
O=C(CN1C(=O)/C(=C/c2ccco2)SC1=S)Nc1ccc(C(=O)O)c(O)c1	19µM*	4.1%	0.4%	-2.3%	/	2.1%
COc1ccc(C(=O)N/N=C/c2ccc(OC(=O)c3ccccc3)cc2)cc1	-0.3%	?	0.7%	-0.1%	-9.8%[1.84 µM]	5.7%
COc1ccc(-c2csc(NC3OC(=O)c4c3ccc(OC)c4OC)n2)cc1OC (configuration not stated)	-6.3%	6.0%	-23.0%	-9.2%	/	-3.9%
CC(=O)OC1CC(C)N(C(=O)c2ccccc2)c2ccc(C)cc21 (configuration not stated)	-0.6%	20.6µM*	3.6%	4.4%	?	0.8%
O=C(Nc1ccc2c(c1)OCO2)c1cnc(Cl)c(Cl)c1	7.57µM*	16.9%	?	?	/	3.55µM*
CCCNC(=O)c1cccc(Br)c1	4.3%	-7.9%	-1.0%	0.1%	16.4%	-3.7%
CCc1ccc(N2C(=O)c3sc4nnc(-c5ccccc5)c(=O)n4c3C2=O)cc1	19µM*	8.3%	-3.2%	-0.3%	8.1%	-12.8%
CCCCc1nc2c(c3c1C[C@H](C)OC3)CN(C(=O)Nc1ccc(OC)cc1)CC2	/	/	/	/	-0.6%[9.22 µM]	/
O=c1oc2ccccc2c2c1C1O[C@](c3ccsc3)(Cc3c1ccc1ccccc31)O2	?	/	18.0%[1.84 µM]	/	/	-0.6%[1.84 µM]
O=C(Nc1ccc(C(=O)N2CCCCC2)cc1)Nc1cccc(Cl)c1	10.7µM*	13.3%	3.98µM*	?	/	3.16µM*
CN(C)C(/C=C/Nc1cccc([N+](=O)[O-])c1)=C(C#N)C#N	-1.6%	2.2%	2.4%	7.7%	5.1%	11.7%
COc1cccc(-c2nnc3sc(-c4cccs4)nn23)c1	?	15.6%	3.16µM*	17.4%	?	2.82µM*
O=C(CCN1C(=O)NC2(CCCC2)C1=O)Nc1ccc(-c2nc3ccccc3s2)cc1	/	?	0.891µM*	/	/	0.447µM*
c1ccc2oc(NC3=NCN(CC4CCCO4)CN3)nc2c1 (configuration not stated)	16.9µM*	10µM*	?	?	12.6µM*	3.98µM*
Cc1cc(C)nc(N/N=C/c2ccccc2)n1	-19.0%	3.0%	-0.7%	10.2%	20.5%	?
COc1ccc(C(=O)Nc2ccccc2C(=O)N2CCCCCC2)cc1	-0.4%	4.7%	?	-2.6%	/	4.5%
CC(C)c1ccc(NC(=O)c2cc3c(=O)oc4ccccc4c3s2)cc1	-5.5%	/	/	/	3.1%	/
Nc1ncnc2nn([C@H]3O[C@@H](CO)[C@@H](O)[C@H]3O)nc12	/	/	/	/	-11.6%[9.22 µM]	/
O=C(O)c1sc2cccc(Cl)c2c1Cl	5.36µM*	-1.4%	0.3%	4.7%	/	2.2%
CCn1c(C)nc2cc(C(=O)OC(C(F)(F)C(F)F)C(F)(F)C(F)F)ccc21	3.79µM*	16.4µM*	?	?	-25.8%	?
Nc1ccc(Cc2nc3cc4ccccc4cc3[nH]2)cc1	19µM*	14.0%	?	7.6%	12.6µM*	?
O=C(O)/C=C/c1ccccc1Oc1ccc(Cl)cc1Cl	15.1µM*	0.5%	-0.1%	-5.0%	3.1%	-2.5%
O=C(Cc1ccc(Cl)cc1)Nc1ccccc1C(=O)Nc1ccc(C(=O)O)cc1	-19.6%	11.1%	-6.4%	2.3%	-6.2%	-0.4%
COc1ccc(S(=O)(=O)N(CC(=O)NC(C)c2ccccc2)c2ccc(C)cc2)cc1OC (configuration not stated)	-2.6%	/	/	/	2.1%	/
COc1ccc2nc(-c3cccc(N)c3)[nH]c2c1	2.39µM*	?	1.58µM*	?	/	2.51µM*
